# Data published in publication PMC7862700, “An all-to-all approach to the identification of sequence-specific readers for epigenetic DNA modifications on cytosine”.
# Tests used:
# Assay in all cases: DAPPL (digital affinity profiling via proximity ligation, sequencing); 10 mM Tris-HCl pH 7.5, 50 mM NaCl, 1 mM DTT, 4% glycerol, room temperature, 30 min; GST-TFs on glutathione beads, 16-mer random dsDNA library, 0.1% formaldehyde crosslink after washing; high values mean tight binding
# FLI1 = biological target: T1, FLI1 (Homo sapiens, UniProt Q01543 1-452); conditions: protein: recombinant; tags: N-terminal GST; dsDNA, one strand shown
# T1 sequence: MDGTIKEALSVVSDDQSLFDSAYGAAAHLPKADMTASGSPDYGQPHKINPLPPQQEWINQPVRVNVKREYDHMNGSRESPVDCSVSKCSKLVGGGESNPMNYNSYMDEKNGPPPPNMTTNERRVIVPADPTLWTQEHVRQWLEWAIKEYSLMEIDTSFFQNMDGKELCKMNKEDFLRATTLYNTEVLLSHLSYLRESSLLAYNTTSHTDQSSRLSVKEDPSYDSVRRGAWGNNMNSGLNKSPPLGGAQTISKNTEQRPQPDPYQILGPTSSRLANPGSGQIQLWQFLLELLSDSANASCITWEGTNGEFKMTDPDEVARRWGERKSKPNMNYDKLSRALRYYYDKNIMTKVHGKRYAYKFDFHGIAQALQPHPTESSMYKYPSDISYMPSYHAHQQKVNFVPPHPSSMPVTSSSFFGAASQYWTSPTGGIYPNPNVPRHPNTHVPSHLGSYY
# How it was run: (§1)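 Each value of binding signal is a hexamer's read frequency for a factor divided by the same hexamer's frequency in the tag-only sample. Barcoded, bead-captured GST fusions of human transcription factors made in yeast were pooled with that sample and incubated with 200 nmole of a random double-stranded 16-mer DNA library in Tris/NaCl/DTT/glycerol buffer at room temperature for 30 min. Washing, 0.1% formaldehyde crosslinking, proximity ligation, PCR and Illumina NextSeq500 sequencing followed.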
# ELK1 = biological target: T2, ELK1 (Homo sapiens, UniProt P19419 1-428); conditions: protein: recombinant; tags: N-terminal GST; dsDNA, one strand shown
# T2 sequence: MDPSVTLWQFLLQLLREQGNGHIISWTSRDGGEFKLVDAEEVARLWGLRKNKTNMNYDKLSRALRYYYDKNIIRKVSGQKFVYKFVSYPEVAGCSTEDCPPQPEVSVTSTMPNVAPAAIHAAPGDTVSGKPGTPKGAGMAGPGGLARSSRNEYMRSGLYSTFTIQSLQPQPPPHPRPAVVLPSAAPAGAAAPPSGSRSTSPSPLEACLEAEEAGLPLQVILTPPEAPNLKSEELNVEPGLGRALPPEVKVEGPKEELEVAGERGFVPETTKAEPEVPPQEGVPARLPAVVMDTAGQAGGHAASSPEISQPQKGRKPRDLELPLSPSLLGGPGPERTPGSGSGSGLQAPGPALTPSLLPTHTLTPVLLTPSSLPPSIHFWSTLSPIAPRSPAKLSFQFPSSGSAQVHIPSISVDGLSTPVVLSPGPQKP
# How it was run: as §1
# GABPA = biological target: T3, GABPA (Homo sapiens, UniProt Q06546 1-454); conditions: protein: recombinant; tags: N-terminal GST; dsDNA, one strand shown
# T3 sequence: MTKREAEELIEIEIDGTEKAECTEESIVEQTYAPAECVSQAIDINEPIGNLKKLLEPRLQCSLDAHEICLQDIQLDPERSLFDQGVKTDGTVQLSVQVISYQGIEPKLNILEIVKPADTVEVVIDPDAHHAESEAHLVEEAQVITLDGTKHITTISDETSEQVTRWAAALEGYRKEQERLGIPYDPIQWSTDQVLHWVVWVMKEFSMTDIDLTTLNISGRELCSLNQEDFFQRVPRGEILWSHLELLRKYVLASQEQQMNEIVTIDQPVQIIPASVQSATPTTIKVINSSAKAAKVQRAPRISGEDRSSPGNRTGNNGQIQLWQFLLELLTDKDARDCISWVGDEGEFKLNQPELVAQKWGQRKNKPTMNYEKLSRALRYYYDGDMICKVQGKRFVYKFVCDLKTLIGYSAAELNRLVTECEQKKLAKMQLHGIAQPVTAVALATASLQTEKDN
# How it was run: as §1
# ERG = biological target: T4, ERG (Homo sapiens, UniProt P11308 1-479); conditions: protein: recombinant; tags: N-terminal GST; dsDNA, one strand shown
# T4 sequence: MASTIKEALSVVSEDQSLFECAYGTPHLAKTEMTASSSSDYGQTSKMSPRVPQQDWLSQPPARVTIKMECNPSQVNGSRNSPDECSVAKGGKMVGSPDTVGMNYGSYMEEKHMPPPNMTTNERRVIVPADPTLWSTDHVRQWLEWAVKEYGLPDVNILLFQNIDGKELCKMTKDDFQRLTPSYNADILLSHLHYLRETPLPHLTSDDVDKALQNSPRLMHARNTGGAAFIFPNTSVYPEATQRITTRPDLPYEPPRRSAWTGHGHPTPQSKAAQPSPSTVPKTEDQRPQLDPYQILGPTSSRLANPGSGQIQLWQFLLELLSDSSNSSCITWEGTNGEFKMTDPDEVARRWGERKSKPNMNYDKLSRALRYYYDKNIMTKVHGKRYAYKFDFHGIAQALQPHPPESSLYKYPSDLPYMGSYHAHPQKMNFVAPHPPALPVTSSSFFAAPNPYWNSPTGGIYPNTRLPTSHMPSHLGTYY
# How it was run: as §1
# ELF1 = ELF1 (Homo sapiens, UniProt P32519 1-619); conditions: protein: recombinant; tags: N-terminal GST; dsDNA, one strand shown
# Chain of ELF1 (P32519 whole entry): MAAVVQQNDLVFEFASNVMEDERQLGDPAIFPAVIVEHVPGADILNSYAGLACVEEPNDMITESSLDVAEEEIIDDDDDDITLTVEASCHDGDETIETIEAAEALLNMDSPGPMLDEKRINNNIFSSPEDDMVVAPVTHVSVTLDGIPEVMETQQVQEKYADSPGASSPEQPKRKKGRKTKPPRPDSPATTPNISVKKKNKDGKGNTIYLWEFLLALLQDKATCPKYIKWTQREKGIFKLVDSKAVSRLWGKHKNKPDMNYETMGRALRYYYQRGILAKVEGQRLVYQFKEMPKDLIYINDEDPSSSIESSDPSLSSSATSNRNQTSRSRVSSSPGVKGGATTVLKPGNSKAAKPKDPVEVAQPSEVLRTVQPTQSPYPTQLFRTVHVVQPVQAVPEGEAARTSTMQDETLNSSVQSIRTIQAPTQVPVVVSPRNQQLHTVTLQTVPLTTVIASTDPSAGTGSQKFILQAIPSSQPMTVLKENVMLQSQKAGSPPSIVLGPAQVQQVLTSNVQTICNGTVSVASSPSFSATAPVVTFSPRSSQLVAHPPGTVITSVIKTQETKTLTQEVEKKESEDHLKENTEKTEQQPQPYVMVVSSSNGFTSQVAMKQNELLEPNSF
# How it was run: as §1
# EHF = biological target: T5, EHF (Homo sapiens, UniProt Q9NZC4 1-300); conditions: protein: recombinant; tags: N-terminal GST; dsDNA, one strand shown
# T5 sequence: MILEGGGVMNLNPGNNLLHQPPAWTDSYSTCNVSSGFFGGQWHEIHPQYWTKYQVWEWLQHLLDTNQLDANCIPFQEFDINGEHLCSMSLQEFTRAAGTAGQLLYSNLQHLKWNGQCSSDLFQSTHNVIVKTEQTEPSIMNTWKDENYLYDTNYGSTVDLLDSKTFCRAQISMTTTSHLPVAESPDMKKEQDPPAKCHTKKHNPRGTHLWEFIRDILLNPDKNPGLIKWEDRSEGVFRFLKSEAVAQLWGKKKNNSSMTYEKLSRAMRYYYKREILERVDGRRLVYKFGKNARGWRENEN
# How it was run: as §1
# SPI1 = SPI1 (Homo sapiens, UniProt P17947 1-270); conditions: protein: recombinant; tags: N-terminal GST; dsDNA, one strand shown
# How it was run: as §1
# SPIB = SPIB (Homo sapiens, UniProt Q01892 1-262); conditions: protein: recombinant; tags: N-terminal GST; dsDNA, one strand shown
# Chain of SPIB (Q01892 whole entry): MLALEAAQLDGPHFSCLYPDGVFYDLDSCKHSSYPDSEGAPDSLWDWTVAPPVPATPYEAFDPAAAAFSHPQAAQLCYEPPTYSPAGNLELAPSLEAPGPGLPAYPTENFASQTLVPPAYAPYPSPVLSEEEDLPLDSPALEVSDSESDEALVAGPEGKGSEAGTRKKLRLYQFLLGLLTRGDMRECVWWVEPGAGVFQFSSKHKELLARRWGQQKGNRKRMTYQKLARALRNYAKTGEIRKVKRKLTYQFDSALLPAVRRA
# How it was run: as §1
# ELK3 = biological target: T6, ELK3 (Homo sapiens, UniProt P41970 1-407); conditions: protein: recombinant; tags: N-terminal GST; dsDNA, one strand shown
# T6 sequence: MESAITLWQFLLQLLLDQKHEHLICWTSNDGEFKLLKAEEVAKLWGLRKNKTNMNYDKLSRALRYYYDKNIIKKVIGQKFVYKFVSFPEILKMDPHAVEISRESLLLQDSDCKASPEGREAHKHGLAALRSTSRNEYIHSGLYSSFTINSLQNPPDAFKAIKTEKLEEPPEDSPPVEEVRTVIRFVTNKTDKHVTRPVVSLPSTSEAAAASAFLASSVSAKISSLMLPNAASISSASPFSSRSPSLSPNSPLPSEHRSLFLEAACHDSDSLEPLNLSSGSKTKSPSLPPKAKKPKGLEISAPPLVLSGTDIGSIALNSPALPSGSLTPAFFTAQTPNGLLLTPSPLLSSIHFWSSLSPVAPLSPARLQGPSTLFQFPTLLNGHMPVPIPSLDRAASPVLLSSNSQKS
# How it was run: as §1
# FEV = biological target: T7, FEV (Homo sapiens, UniProt Q99581 1-238); conditions: protein: recombinant; tags: N-terminal GST; dsDNA, one strand shown
# T7 sequence: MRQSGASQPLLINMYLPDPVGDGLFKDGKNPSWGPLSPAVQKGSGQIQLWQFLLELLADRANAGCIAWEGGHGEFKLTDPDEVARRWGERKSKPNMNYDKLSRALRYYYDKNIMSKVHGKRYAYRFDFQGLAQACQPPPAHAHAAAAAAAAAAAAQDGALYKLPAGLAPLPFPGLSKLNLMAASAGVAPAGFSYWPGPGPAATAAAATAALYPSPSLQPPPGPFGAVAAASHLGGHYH
# How it was run: as §1
# ETV5 = ETV5 (Homo sapiens, UniProt P41161 1-510); conditions: protein: recombinant; tags: N-terminal GST; dsDNA, one strand shown
# Chain of ETV5 (P41161 whole entry): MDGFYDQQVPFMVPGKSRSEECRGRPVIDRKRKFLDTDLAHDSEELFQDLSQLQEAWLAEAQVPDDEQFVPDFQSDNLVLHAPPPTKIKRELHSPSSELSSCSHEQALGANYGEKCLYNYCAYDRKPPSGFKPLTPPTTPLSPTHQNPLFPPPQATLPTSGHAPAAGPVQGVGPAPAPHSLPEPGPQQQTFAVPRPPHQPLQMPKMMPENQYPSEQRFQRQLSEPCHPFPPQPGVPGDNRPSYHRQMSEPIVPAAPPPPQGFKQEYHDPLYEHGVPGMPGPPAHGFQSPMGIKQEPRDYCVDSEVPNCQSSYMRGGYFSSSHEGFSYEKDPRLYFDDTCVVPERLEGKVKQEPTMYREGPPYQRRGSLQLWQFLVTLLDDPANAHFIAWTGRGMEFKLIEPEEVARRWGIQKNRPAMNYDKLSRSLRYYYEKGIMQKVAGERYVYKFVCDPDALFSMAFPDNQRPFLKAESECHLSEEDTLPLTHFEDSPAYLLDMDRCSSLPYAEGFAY
# How it was run: as §1
# HSF1 = HSF1 (Homo sapiens, UniProt Q00613 1-529); conditions: protein: recombinant; tags: N-terminal GST; chain copies: 3; dsDNA, one strand shown
# Chain of HSF1 (Q00613 whole entry): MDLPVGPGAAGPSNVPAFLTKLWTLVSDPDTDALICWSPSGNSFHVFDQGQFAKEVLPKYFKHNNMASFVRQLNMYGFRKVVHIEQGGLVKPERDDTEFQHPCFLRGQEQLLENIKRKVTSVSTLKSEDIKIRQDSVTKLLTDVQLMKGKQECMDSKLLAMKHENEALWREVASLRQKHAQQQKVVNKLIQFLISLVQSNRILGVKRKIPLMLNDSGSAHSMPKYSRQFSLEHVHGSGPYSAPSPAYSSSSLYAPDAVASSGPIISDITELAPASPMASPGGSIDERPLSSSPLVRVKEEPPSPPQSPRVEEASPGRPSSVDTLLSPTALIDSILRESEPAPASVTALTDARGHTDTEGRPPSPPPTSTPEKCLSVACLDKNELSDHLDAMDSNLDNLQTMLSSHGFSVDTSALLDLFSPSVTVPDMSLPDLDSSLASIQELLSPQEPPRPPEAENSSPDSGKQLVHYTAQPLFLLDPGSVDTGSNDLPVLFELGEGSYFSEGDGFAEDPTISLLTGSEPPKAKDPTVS
# How it was run: as §1
# SPIC = biological target: T8, SPIC (Homo sapiens, UniProt Q8N5J4 1-248); conditions: protein: recombinant; tags: N-terminal GST; dsDNA, one strand shown
# T8 sequence: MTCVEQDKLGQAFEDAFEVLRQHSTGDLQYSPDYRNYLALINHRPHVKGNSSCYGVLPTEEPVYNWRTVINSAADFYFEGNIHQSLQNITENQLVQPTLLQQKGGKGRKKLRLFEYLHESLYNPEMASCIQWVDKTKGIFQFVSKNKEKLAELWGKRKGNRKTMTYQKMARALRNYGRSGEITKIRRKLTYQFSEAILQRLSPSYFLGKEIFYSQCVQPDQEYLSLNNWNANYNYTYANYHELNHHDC
# How it was run: as §1
# ELF4 = ELF4 (Homo sapiens, UniProt Q99607 1-663); conditions: protein: recombinant; tags: N-terminal GST; dsDNA, one strand shown
# Chain of ELF4 (Q99607 whole entry): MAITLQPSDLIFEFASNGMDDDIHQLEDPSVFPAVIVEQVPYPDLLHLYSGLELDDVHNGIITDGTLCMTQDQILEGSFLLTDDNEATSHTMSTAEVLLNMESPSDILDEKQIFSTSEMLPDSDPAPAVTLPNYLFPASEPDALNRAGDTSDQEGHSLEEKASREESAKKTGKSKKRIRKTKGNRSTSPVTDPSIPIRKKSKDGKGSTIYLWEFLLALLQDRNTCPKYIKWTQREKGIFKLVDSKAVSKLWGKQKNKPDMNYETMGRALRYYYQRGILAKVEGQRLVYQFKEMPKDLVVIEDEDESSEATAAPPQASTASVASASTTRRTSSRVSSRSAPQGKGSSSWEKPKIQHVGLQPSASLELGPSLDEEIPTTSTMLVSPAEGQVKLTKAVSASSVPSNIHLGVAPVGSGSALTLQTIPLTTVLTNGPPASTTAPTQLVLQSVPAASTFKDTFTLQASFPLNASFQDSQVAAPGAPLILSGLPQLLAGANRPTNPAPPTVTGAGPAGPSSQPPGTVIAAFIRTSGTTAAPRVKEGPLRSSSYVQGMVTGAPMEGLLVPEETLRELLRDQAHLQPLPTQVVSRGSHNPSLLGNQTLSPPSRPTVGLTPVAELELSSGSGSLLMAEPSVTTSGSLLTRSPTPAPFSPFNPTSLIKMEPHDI
# How it was run: as §1
# ELK4 = biological target: T9, ELK4 (Homo sapiens, UniProt P28324-2 1-405); conditions: protein: recombinant; tags: N-terminal GST; dsDNA, one strand shown
# T9 sequence: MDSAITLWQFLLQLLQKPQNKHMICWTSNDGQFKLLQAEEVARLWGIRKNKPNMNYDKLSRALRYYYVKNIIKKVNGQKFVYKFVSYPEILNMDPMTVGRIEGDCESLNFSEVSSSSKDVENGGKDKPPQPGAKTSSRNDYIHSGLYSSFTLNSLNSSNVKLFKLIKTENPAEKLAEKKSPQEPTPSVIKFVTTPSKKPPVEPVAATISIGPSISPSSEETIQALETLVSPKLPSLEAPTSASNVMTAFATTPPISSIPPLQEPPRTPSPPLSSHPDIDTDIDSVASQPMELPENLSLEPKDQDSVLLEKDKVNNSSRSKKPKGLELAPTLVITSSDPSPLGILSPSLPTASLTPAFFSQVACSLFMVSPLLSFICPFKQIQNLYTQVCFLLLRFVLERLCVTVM
# How it was run: as §1
# ETV2 = biological target: T10, ETV2 (Homo sapiens, UniProt O00321 1-342); conditions: protein: recombinant; tags: N-terminal GST; dsDNA, one strand shown
# T10 sequence: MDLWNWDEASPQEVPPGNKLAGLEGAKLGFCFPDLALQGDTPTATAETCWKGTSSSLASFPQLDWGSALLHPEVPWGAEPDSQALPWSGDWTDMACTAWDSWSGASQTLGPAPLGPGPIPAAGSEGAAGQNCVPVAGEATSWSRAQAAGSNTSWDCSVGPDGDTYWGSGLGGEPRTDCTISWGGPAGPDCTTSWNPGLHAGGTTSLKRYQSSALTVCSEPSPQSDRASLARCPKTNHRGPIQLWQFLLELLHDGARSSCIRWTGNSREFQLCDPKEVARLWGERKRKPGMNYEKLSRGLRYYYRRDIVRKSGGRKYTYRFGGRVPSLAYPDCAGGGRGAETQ
# How it was run: as §1
# ELF3 = biological target: T11, ELF3 (Homo sapiens, UniProt P78545 1-371); conditions: protein: recombinant; tags: N-terminal GST; dsDNA, one strand shown
# T11 sequence: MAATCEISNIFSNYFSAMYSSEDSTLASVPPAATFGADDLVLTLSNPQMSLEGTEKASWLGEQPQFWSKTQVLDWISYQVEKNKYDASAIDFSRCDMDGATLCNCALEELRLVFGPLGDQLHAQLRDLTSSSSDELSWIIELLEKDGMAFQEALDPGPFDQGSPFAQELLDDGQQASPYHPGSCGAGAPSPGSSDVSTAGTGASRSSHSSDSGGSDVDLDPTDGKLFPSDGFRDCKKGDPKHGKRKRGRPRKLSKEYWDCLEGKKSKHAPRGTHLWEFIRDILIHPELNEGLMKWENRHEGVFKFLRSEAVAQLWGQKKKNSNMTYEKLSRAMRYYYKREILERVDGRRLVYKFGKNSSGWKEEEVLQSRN
# How it was run: as §1
# CRX = CRX (Homo sapiens, UniProt O43186 1-299); conditions: protein: recombinant; tags: N-terminal GST; dsDNA, one strand shown
# Chain of CRX (O43186 whole entry): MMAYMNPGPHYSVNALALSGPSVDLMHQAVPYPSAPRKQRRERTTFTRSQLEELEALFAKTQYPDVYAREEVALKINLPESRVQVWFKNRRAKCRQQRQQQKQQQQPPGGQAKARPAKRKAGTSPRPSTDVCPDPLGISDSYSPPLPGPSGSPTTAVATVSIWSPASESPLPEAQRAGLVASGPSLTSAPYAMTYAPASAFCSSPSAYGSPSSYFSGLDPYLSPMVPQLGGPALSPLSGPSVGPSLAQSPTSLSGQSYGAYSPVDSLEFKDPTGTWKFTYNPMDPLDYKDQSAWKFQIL
# How it was run: as §1
# ETV1 = ETV1 (Homo sapiens, UniProt P50549 1-477); conditions: protein: recombinant; tags: N-terminal GST; dsDNA, one strand shown
# Chain of ETV1 (P50549 whole entry): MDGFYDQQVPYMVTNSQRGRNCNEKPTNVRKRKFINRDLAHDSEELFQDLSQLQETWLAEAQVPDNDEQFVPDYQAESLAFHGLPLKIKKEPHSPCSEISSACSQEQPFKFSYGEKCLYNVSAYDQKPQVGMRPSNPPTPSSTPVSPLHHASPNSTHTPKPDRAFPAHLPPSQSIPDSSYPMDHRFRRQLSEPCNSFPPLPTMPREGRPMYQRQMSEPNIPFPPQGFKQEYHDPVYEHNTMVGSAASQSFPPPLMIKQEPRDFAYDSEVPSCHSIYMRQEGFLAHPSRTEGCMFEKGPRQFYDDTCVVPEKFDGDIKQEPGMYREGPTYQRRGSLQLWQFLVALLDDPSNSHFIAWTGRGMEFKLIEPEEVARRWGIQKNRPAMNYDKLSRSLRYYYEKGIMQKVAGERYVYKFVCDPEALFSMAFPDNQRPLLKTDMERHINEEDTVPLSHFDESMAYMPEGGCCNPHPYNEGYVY
# How it was run: as §1
sequence,measurement,setting,value
ACTCTG,binding signal,FLI1,"1.28 fold enrichment (6-mer frequency, TF over GST control)"
same,binding signal,ELK1,"1.23 fold enrichment (6-mer frequency, TF over GST control)"
same,binding signal,GABPA,"1.38 fold enrichment (6-mer frequency, TF over GST control)"
same,binding signal,ERG,"1.24 fold enrichment (6-mer frequency, TF over GST control)"
same,binding signal,ELF1,"1.37 fold enrichment (6-mer frequency, TF over GST control)"
same,binding signal,EHF,"1.33 fold enrichment (6-mer frequency, TF over GST control)"
same,binding signal,SPI1,"1.26 fold enrichment (6-mer frequency, TF over GST control)"
same,binding signal,SPIB,"1.21 fold enrichment (6-mer frequency, TF over GST control)"
same,binding signal,ELK3,"1.14 fold enrichment (6-mer frequency, TF over GST control)"
same,binding signal,FEV,"1.27 fold enrichment (6-mer frequency, TF over GST control)"
same,binding signal,ETV5,"1.27 fold enrichment (6-mer frequency, TF over GST control)"
same,binding signal,HSF1,"1.12 fold enrichment (6-mer frequency, TF over GST control)"
same,binding signal,SPIC,"1.51 fold enrichment (6-mer frequency, TF over GST control)"
same,binding signal,ELF4,"1.24 fold enrichment (6-mer frequency, TF over GST control)"
same,binding signal,ELK4,"1.23 fold enrichment (6-mer frequency, TF over GST control)"
same,binding signal,ETV2,"1.23 fold enrichment (6-mer frequency, TF over GST control)"
same,binding signal,ELF3,"1.15 fold enrichment (6-mer frequency, TF over GST control)"
same,binding signal,CRX,"1.12 fold enrichment (6-mer frequency, TF over GST control)"
same,binding signal,ETV1,"1.25 fold enrichment (6-mer frequency, TF over GST control)"
